Many of the other results were omitted from the sample, so hits are more common in it than they were.
Methyltransferases – Primary Screen for Target Class Profiling of Small Molecule Inhibitors of Methyltransferases; purified enzyme, MTase-Glo SAH luminescence; hits give low values; calls only at 40 µM; 25,000 tested, 3.9% active; AID 1745853, 2022; call rule not given here
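Each enzyme was reacted with SAM and its substrate, with compounds tested once at 40 uM; SAH formed was read by MTase-Glo luminescence.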
MTase-Glo ctr – detection enzyme interference, methyltransferase counter-screen. Potency, µM (top dose mostly 57.3 µM), most hits filed as inhibitors. 180 tested, 6% active. MTase-Glo coupled enzymes, SAH conversion luminescence, no MTase. shares compounds with Methyltransferases; active means well fitted inhibition curve with a large enough effect; inconclusive means small, poorly fitted or top-dose-only effect
Of the large screens only hits and unclear results are named; the others gave an inactive call (follow-up assays come after a bar, where shown).

Cc1cnc(-c2cccnc2)n1C1CCCN(CC2CCCCC2)C1 (stereo unspecified)	none
CCCCc1ncc(-c2c(-c3ccccc3)ncn2CCCn2ccnc2)[nH]1	none
CCCn1ncc(CN2CCCC23CCN(c2ncccn2)CC3)c1C	none
CCn1cc(CN2CCN(C(=O)c3cccs3)CC2)ccc1=O	Methyltransferases active | MTase-Glo ctr inactive
CCOC(=O)c1cc2n(n1)CC(C)(C(=O)NC1CCCC1)N(c1ccc(CC)cc1)C2=O (stereo unspecified)	none
C[S+](=O)([O-])N1CCC(Cn2ccc3c(N4CCOCC4)nc(-c4cccc5[nH]ncc45)cc32)CC1	Methyltransferases active | MTase-Glo ctr inactive
Cn1cncc1CNC(=O)c1nc(-c2cccc(N3CCOCC3)c2)cc2c1ccn2C	none
COc1cccc(CNC(=O)C(C)n2ccc3cc(S(=O)(=O)N4CCCCC4)ccc32)c1OC (stereo unspecified)	none
COc1cccc(CNc2nc3c(S(=O)(=O)c4ccc(Br)cc4)nnn3c3ccccc23)c1	none
CC1(C(=O)NC2CCCCC2)Cn2c(cc3occc32)C(=O)N1C1CCN(Cc2ccccc2)CC1 (stereo unspecified)	none
O=[S+]([O-])(c1cccs1)N1CCN(c2nc3ncccc3o2)CC1	none
Cc1ccc(CNC(=O)CCCc2nnc3n4nc(-c5ccccc5)nc4c4ccccc4n23)cc1	none
CN(Cc1ccccc1)C1(C(=O)NC2CCC(O)CC2)Cc2ccccc2C1 (stereo unspecified)	Methyltransferases active | MTase-Glo ctr inactive
COc1cc(O[C@@H]2O[C@H](CO[C@H]3OC[C@](O)(CO)[C@H]3O)[C@@H](O)[C@H](O)[C@H]2O)cc(OC)c1O	none
Cn1ccc2c(C(=O)NCCc3cnc[nH]3)nc(-c3ccc(N4CCOCC4)cc3)cc21	Methyltransferases active | MTase-Glo ctr inactive
COc1ccc(-c2[nH]ncc2CN2CC[C@H]3CC[C@@H](C2)N3)cc1	Methyltransferases active | MTase-Glo ctr inactive
Cc1ccc(N(CC2=NCCN2)c2cccc(O)c2)cc1	none
CC1(C(=O)NC2CCCCC2)Cc2ccccc2C(=O)N1CCc1ccccc1 (stereo unspecified)	none
CCCc1nc(CN(CC)C(=O)c2ccc(NC(=O)C3CCC3)cc2)no1	none
C[C@H](NC(CCc1ccccc1)C(=O)O)C(=O)N1CCC[C@H]1C(=O)O (stereo partly specified)	none
Cn1cnc(CN2CCNc3cc(Nc4ccccc4)ncc3C2)c1	Methyltransferases active | MTase-Glo ctr inactive
CCn1c(C(=O)OC)c(NC(C)=O)c2cc(NC(C)Cc3ccccc3OC)cnc21 (stereo unspecified)	none
Fc1ccccc1-c1noc(NCCc2ccc(Cl)cc2)n1	none
O=C(C1CCCN1C(=O)c1ccccc1Cl)N1CCC(c2nc3ccncc3[nH]2)CC1 (stereo unspecified)	none
CCCCc1nn(CC(=O)N2CCOC(c3ccccc3)C2)c(=O)n1CC (stereo unspecified)	none
CCC(C)NC(=O)c1ccc2c(=O)n(CCC(C)C)c3nn(CC(=O)c4ccc(C)cc4)c(=O)n3c2c1 (stereo unspecified)	none
CC1CCCCN1CCCNC(=O)c1cc2c(s1)CN(C1CCCC1)C2 (stereo unspecified)	Methyltransferases active | MTase-Glo ctr inactive
CCCn1c(=O)c2cc(Cl)ccc2n2c(=O)n(CC(=O)Nc3ccc(OC)c(OC)c3)nc12	none
COCCn1nc2n(c1=O)CCN(Cc1ccc(Br)o1)CC2	none
CCn1c(=O)c(-c2ccc(-c3cncs3)cc2Cl)cc2cnc(Nc3ccc(N4CCN(C)CC4)cc3)nc21	none
COc1cccc2c1CCC[C@H]2CN(C)CCc1ccc2ccoc2c1	none
COc1ccc2c(c1)C(CN1CCN(CC(=O)OC(C)(C)C)CC1)=CC(C)(C)O2	none
Cc1cc(-c2ncc(-c3cccnc3)cc2/C=C/c2ccccc2)cnc1-c1cccnc1	none
Cc1ccc(NC(=O)c2ncn3c2C(=O)N(C2CC2)C(C)(C(=O)NCc2ccc(F)cc2)C3)c(Cl)c1 (stereo unspecified)	none
NC(=O)NO	none
C=CCn1nc(C)c(CN2CC[C@H](N3CCN(C)CC3)[C@H](CCC(=O)O)C2)c1C	none
CCC(C)NC(=O)c1ccc2c(=O)n(C(C)C)c3nn(CC(=O)NC(C)C)c(=O)n3c2c1 (stereo unspecified)	none
CN(C(=O)c1ccc(Cl)nc1)C1CCCc2ccccc21 (stereo unspecified)	none
CN(C)C(=O)c1nc2sccn2c1Br	none
COc1cccc(Nc2ccnc(-c3nnc(C)n3C3CCCCC3)c2)c1	Methyltransferases active | MTase-Glo ctr inactive
CN1CCN(c2nc3c(c(=O)[nH]2)CCN(Cc2cn[nH]c2-c2ccc(F)cc2)CC3)CC1	none
CCn1cc(CN2CCCC23CCN(c2cc(C)nc4ccccc24)CC3)c(C)n1	Methyltransferases active | MTase-Glo ctr inactive
O=C(NCC1(O)CCCNCC1)c1cccc(-c2ccc(F)cc2)c1 (stereo unspecified)	none
OC1CCC(Nc2ncc3nc(Nc4c(F)cc(F)cc4F)n([C@H]4CCOC4)c3n2)CC1 (stereo partly specified)	none
CC(=O)Nc1ccc(NC(=O)c2cccc(CN3CCCC(C#N)C3)c2)cc1 (stereo unspecified)	none
CC1OC(OC2CCC3(C)C(CCC4(C)C3CC=C3C5CC(C)(C)CCC5(C(=O)OC5OC(CO)C(O)C(O)C5O)CCC34C(=O)O)C2(C)C)C(O)C(O)C1O (stereo unspecified)	none
COc1ccc(OCc2cc(C(=O)NC(CO)C(C)C)no2)c2ccccc12 (stereo unspecified)	Methyltransferases active | MTase-Glo ctr inactive
CC(C)CCn1c(=O)c2ccccc2n2c(=O)n(Cc3cccc(Cl)c3)nc12	none
COc1ccc(S(=O)(=O)NC[C@H]2Cn3c(-c4ccc(Cl)cc4)cnc3CO2)cc1	Methyltransferases active | MTase-Glo ctr inactive
CCC(=O)N(C1CCOCC1)C1CCN(Cc2ccc(SC)cc2)CC1	none
Cc1cccc(-c2cn[nH]c2C2CCN(C(=O)c3cc(=O)[nH]c(=O)[nH]3)CC2)c1	none
Nc1nc(N)c(N=O)c(OCC2CCCCC2)n1	none
c1ccc(-c2cc3c(cn2)NCCN(CC2CC2)C3)cc1	Methyltransferases active | MTase-Glo ctr inactive
CCOc1ccc(N2C(=O)c3cc4occc4n3CC2(C)C(=O)NC2CCCCCC2)cc1 (stereo unspecified)	none
O=C(OCc1ccccc1)N1CCOCC12CCN(Cc1c[nH]c3ccccc13)CC2	Methyltransferases active | MTase-Glo ctr inactive
Cc1nnc(-c2cc(-c3ccccc3Oc3ccccc3)ccn2)n1C	none
O=C(c1ccc(C(F)(F)F)cc1)N1CCCC(C(=O)N2CCC(N3CCOC3=O)CC2)C1 (stereo unspecified)	none
CCC(=O)Nc1cccc(Oc2nc(Nc3ccc(N4CCN(C)CC4)cc3OC)ncc2Cl)c1	none
CN(C)C[C@H]1C[C@@H](CO)CN(C(=O)c2ccccc2-c2ccc(F)cc2)C1	none
COc1cccc(OC)c1-c1cc(C(=O)N[C@@H](CC(C)C)C(=O)O)nn1-c1ccnc2cc(Cl)ccc12	none
CCCn1c(=O)c2ccc(C(=O)NC3CCCC3)cc2n2c(SCC(=O)Nc3ccc(C)cc3)nnc12	none
CCOC(=O)c1cccc(NC(=O)N2CC[C@@H](CC(=O)NCc3ccccc3OC)[C@@H](CC)C2)c1	none
CSCC1OC(n2cnc3c(=O)[nH]cnc32)C(O)C1O (stereo unspecified)	none
O=C(O[C@@H]1O[C@H](CO)[C@@H](O)[C@H](O)[C@H]1O)c1ccccc1	none
Cc1noc(C)c1-c1cc2c(c(-c3ccccc3Oc3ccccc3)c1)C(=O)N(C)C2	none
CC1=C(C(=O)OC2OC(COC3OC(CO)C(O)C(O)C3O)C(O)C(O)C2O)C(C)(C)CCC1 (stereo unspecified)	none
